Inconclusive results are not listed. Calls of active or inactive are those of the source. Unless noted, calls come from the whole dose curve; as a rule, active = well fitted curve in the direction sought with a large enough effect; inconclusive = small, poorly fitted or top-dose-only effect, or another doubt; inactive = no such curve, though single readings can be large; an effect the other way counts as inactive or inconclusive.

Experiment [1] addresses Lysosomal acid glucosylceramidase (Homo sapiens) (UniProt P04062). Put plainly: Glucocerebrosidase-p2 (AID 348; in the data active = potency below about 10 µM; note: potency is the fitted concentration of half-maximal effect). Particulars: purified GBA, blue fluorogenic substrate, 40 min. A digest of the protocol:
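Compounds titrated from 0.6 nM upwards against 0.2 nM enzyme in pH 5.9 citric acid/KH2PO4, taurocholate, tween-20; blue fluorogenic substrate 80 uM, 40 min room temperature, stopped and read Ex 365/Em 440 for AC50.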

A short description of experiment [2]: AP1 Signaling Pathway (AID 357; active = well fitted curve in either direction with a large enough effect, not every such curve was filed as active; note: % is set by controls: 0 for no effect and ±100 for the full control effect). The note with it: ME-180 AP-1-bla reporter, EGF-induced, beta-lactamase ratio, 5 h; at 7.69 µM (top of the series) unless noted. Summed up: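 AP-1-bla ME-180 cells, Opti-MEM + 0.5% dialyzed FBS, plated overnight 37 °C. Cpd titration + EC50 EGF, 5 h 37 °C. CCF4 2.5 h RT; ex 405, em 460/530 ratio → %activity, AC50.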
Experiment [3] deals with Cytochrome P450 1A2 (Homo sapiens) (UniProt P05177). The experiment is described as follows: p450-cyp1a2 (AID 410; calls by dose curve; note: potency is the fitted concentration of half-maximal effect;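 for activity change, negative = inhibition: -100% = full effect of reference inhibitor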). Particulars: recombinant CYP1A2, luciferin-ME demethylation, luminescence; series mostly up to 57 µM. Summed up: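 Human CYP1A2 (20nM) demethylated Luciferin-ME at its Km (100uM) in 100mM KPO4. After 10 min compound preincubation, NADPH regeneration ran the reaction 60 min at room temperature. Luciferin was read by luminescence, normalized to 57 uM furafylline.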

Experiment [4] is described as follows: NFAT Signaling Pathway (AID 444; active = well fitted curve in either direction with a large enough effect, not every such curve was filed as active;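 note: carbachol stimulus at about its EC50 of 1 µM final; % is set by controls: 0 for no effect and ±100 for the full control effect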). The note with it: Jurkat NFAT-bla M1, carbachol, beta-lactamase ratio, 5 h; at 7.69 µM (top of the series) unless noted. Summed up: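 Read-out: CCF4 FRET ratio (460 nm/530 nm) after 1 h RT dye loading, used for %activity and AC50 from titration series. Cells: Jurkat NFAT-β-lactamase/M1 line, treated with compound plus 1 uM carbachol for 5 h, 37 °C.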

The nature of experiment [5]: Stat Signaling Pathway (AID 446; active = well fitted curve in either direction with a large enough effect, not every such curve was filed as active;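 note: ME-180 cervical cancer cells given 40 pM IL-6 alongside compound; SIE-controlled beta-lactamase reporter measured as 460/530 nm FRET emission ratio; % is set by controls: 0 for no effect and ±100 for the full control effect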). The note with it: ME-180 SIE beta-lactamase reporter, IL-6 stimulated, 5 h; at 7.69 µM (top of the series) unless noted. A digest of the protocol: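 Reporter line: ME-180 cervical carcinoma, SIE-beta-lactamase. Treatment: compound with 40 pM IL-6, 5 hrs, 37 C, in low-serum OPTI-MEM with 10 mM HEPES pH 7.3. Detection: 460/530 nm fluorescence.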

For experiment [6], the target named is Glucocorticoid receptor (Homo sapiens) (UniProt P04150). The experiment is described as follows: GR-GFP Redistribution (AID 450;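 active = compounds whose dose series gives a full or clear partial fitted curve of increased nuclear translocation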; note: potency is the fitted concentration of half-maximal effect). Particulars: U2OS GR-GFP nuclear translocation, laser cytometry, 2 h.
The target is the same in experiment [7]. The experiment is described as follows: GR-EFC Redistribution (AID 451; calls by dose curve; note: potency is the fitted concentration of half-maximal effect). Particulars: CHO-K1 GR-EFC translocation, beta-gal luminescence, 2 h. A digest of the protocol: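 Translocation of GR-ED fusion to nuclear EA restores b-gal, read by luminescence after 1 h room-temperature detection. Engineered CHO-K1 biosensor cells, 1,000/well, exposed 2 h at 37 C to titrations up to 46 uM final.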

Experiment [8] concerns the target Mitogen-activated protein kinase 10 (Mus musculus) (UniProt Q61831). The experiment is described as follows: JNK3 AlphaScreen Assay (AID 530; active = well fitted curve in either direction with a large enough effect, not every such curve was filed as active;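 note: kinase came from lysate of stimulated human HepG2 cells; signal reports phosphorylation of biotinylated GST-cJun 1-79 at Ser73 with 10 µM ATP; % is set by controls: 0 for no effect and ±100 for the full control effect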). Particulars: JNK3 lysate, c-Jun phosphorylation; series mostly up to 57.1 µM. A digest of the protocol:
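Room-temperature AlphaScreen kinase assay; pre-activated HepG2 lysate as JNK3 source, biotin-GST-cJun(1-79) substrate, 10 uM ATP, compound 15 min preincubation.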
A general note: In Alpha technology, singlet oxygen from a donor bead excites a nearby acceptor bead.

The target in experiment [9] is 3',5'-cyclic-AMP phosphodiesterase 4B (Homo sapiens) (UniProt Q07343). Put plainly: qHTS Assay for Inhibitors of PDE-IV (AID 607; active = well fitted activation curve with a large enough effect in the main read-out, with a control signal flat, not every such curve was filed as active; note: % of control where 0% means no effect). The note with it: HEK293 ACTOne CNG channel cells, membrane potential fluorescence; series mostly up to 22.9 µM. A digest of the protocol:
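Cell-based read-out of cAMP via a modified cyclic nucleotide-gated channel and membrane potential dye (535/590 nm) in HEK293 cells expressing PDE4 endogenously. Compounds tested up to 22.9 uM final; 100 uM RO 20-1724 reference.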
In general terms: qHTS replaces the single test concentration by a dilution series.

Experiment [10] is described as follows: qHTS Assay for Lipid Storage Modulators (AID 1519; calls by dose curve). The note with it: Drosophila S3 cells, BODIPY lipid droplet/cell ratio, laser cytometry, cells loaded with oleic acid; for activity change, negative = inhibition: at 57.5 µM (top of the series). A digest of the protocol:
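Cells seeded at 5,000 per well were treated with compounds over a concentration series and loaded with oleic acid (400 uM, as added). Lipid droplet fluorescence (488 nm excitation, 500-530 nm channel) was read by laser-scanning cytometry and normalized to 20 uM Triacsin C.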

Experiment [11] has as its target Dual specificity protein kinase CLK4 (Homo sapiens) (UniProt Q9HAZ1). The experiment is described as follows: qHTS Assay for Inhibitors of CDC-like Kinase 4 (Kinase-Glo Assay) (AID 1770). Note: nearly all actives have a fitted effect of over 65% in size. Note: potency is the fitted concentration of half-maximal effect. Particulars: recombinant Clk4, Kinase-Glo ATP depletion luminescence; series mostly up to 66.7 µM. Summed up: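 Substrate mix (RS peptide 100 uM, ATP 1 uM) dispensed, compound pinned in, then Clk4 added to 25 nM final. Incubated 4.5 h at RT; Kinase-Glo reagent added, luminescence read after 5 min.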

Experiment [12] shares this target. The experiment is described as follows: qHTS Assay for Inhibitors of CDC-like Kinase 4 (ADP-Glo Assay) (AID 1771). Note: nearly all actives have a fitted effect of over 70% in size. Note: potency is the fitted concentration of half-maximal effect. The note with it: recombinant CLK4, ADP-Glo luminescence; series mostly up to 80 µM. A digest of the protocol:
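Clk4 (25 nM) was incubated 1 hr at room temperature with 100 uM RS repeat peptide and 1 uM ATP in buffer with 2 mM MgCl2, 0.5 mM EGTA, 2.5 mM DTT. ADP formed was quantified by ADP-Glo luminescence.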

Experiment [13] has as its target Ubiquitin carboxyl-terminal hydrolase 1 (Homo sapiens) (UniProt O94782). Put plainly: Inhibitors of USP1/UAF1: Pilot qHTS (AID 504865).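 Note: rhodamine fluorescence freed from ubiquitin-rhodamine substrate followed over time; top concentration of the series differs between compounds; % is set by controls: 0 for no effect and ±100 for the full control effect; nearly all actives have a fitted effect of over 35% in size.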 The note with it: purified USP1/UAF1, Ub-rhodamine cleavage fluorescence; series mostly up to 54.9 µM. Summed up: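 In 50mM HEPES pH 7.8 containing 0.5mM EDTA, 1mM TCEP, 0.1 mg/ml BSA and 0.01% Tween-20, 1nM USP1/UAF1 is exposed to compound for 15 min, then Ub-Rho (150nM final) is added and fluorescence is read over time.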

The target in experiment [14] is Cytochrome P450 3A4 (Homo sapiens) (UniProt P08684). The experiment is described as follows: qHTS Assay for Inhibitors and Substrates of Cytochrome P450 3A4 (AID 884). Note: potency is the fitted concentration of half-maximal effect; nearly all actives have a fitted effect of over 50% in size. The note with it: recombinant CYP3A4, Luciferin-PPXE luminescence; series mostly up to 57.1 µM. Summed up:
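20 nM human CYP3A4 with 25 uM Luciferin-PPXE (at KM) in 200 mM KPO4, preincubated 10 min with compound; NADPH regeneration started a 60 min RT reaction. Luciferin detected by luminescence, normalized to 57 uM ketoconazole as full inhibition.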

The target is the same in experiment [15]. The experiment is described as follows: qHTS Assay for Activators of Cytochrome P450 3A4 (AID 885). Note: nearly all actives have a fitted effect of over 65% in size. The note with it: recombinant CYP3A4, Luciferin-PPXE luminescence, 60 min; series mostly up to 57.1 µM. A digest of the protocol:
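Signal was normalized against complete inhibition by 57 uM ketoconazole. The reaction used 20nM CYP3A4 with 25uM Luciferin-PPXE, 10-min compound preincubation and a 60-min NADPH-supported step at RT.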

Experiment [16] addresses Cytochrome P450 2C19 (Homo sapiens) (UniProt P33261). The experiment is described as follows: qHTS Assay for Inhibitors and Substrates of Cytochrome P450 2C19 (AID 899). Note: potency is the fitted concentration of half-maximal effect; nearly all actives have a fitted effect of over 60% in size. Particulars: recombinant CYP2C19, luciferin-H EGE luminescence; series mostly up to 57.1 µM. Summed up: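 Luminescence readout of luciferin formed from 10uM Luciferin-H EGE (KM level) by 5 nM CYP2C19 in 50mM KPO4. 60 min NADPH-driven reaction at 37C after 10 min compound preincubation; data scaled to 57uM ketoconazole inhibition.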

Experiment [17] has as its target Dual specificity protein kinase CLK4 (Homo sapiens) (UniProt Q9HAZ1). Put plainly: qHTS Assay for Inhibitors of CDC-like Kinase 4 (ADP-FP Assay) (AID 1795). Note: nearly all actives have a fitted effect of over 60% in size. Note: potency is the fitted concentration of half-maximal effect. The note with it: Transcreener ADP fluorescence polarization; series mostly up to 50 µM. Summed up:
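Clk4 6.25 nM; RS peptide 100 uM; ATP 1 uM; 25 mM Tris pH 7.5, 10 mM MgCl2; 1 h reaction. ADP detected via antibody/orange tracer FP displacement; TG003 positive control.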

Where [18] appears, read: measured here: cell count channel max response.
Setting [19] is: measured here: lipid channel max response.

Sequence of Glucocorticoid receptor (Homo sapiens) (P04150 whole entry, looked up, the tested form may be a part): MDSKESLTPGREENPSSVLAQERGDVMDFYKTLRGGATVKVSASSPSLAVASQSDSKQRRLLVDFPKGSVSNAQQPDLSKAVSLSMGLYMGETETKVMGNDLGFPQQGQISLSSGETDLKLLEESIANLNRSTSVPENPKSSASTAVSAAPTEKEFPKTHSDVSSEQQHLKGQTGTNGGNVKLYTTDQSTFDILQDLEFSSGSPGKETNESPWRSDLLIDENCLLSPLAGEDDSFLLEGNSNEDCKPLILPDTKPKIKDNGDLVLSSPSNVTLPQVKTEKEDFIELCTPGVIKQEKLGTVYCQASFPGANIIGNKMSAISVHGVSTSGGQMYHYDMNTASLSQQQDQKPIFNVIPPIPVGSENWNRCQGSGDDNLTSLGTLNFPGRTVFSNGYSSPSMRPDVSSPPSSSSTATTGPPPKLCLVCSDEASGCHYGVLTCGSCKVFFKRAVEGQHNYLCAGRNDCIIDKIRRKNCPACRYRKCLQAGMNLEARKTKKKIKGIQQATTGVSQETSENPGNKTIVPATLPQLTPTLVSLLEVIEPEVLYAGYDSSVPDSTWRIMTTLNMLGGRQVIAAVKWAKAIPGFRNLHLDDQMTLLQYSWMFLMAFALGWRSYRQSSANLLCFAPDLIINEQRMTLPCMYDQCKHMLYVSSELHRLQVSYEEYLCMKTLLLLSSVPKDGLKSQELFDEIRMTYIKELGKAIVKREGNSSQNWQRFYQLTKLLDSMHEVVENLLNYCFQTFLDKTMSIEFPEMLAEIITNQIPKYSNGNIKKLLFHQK
Sequence of Cytochrome P450 3A4 (Homo sapiens) (P08684 whole entry, looked up): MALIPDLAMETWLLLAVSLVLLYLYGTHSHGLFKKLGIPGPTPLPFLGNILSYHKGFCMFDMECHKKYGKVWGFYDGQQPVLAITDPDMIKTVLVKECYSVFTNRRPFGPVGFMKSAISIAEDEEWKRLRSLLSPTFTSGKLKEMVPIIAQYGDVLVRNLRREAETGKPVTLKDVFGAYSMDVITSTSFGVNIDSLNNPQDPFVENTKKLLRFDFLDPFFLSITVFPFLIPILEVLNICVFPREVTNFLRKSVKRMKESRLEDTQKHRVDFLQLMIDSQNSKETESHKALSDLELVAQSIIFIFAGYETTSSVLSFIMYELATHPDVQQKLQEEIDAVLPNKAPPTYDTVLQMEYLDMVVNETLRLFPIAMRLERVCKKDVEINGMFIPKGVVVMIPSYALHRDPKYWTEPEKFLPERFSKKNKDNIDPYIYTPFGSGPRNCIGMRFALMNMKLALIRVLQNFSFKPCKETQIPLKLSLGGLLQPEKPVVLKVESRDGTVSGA
Sequence of 3',5'-cyclic-AMP phosphodiesterase 4B (Homo sapiens) (Q07343 whole entry, looked up): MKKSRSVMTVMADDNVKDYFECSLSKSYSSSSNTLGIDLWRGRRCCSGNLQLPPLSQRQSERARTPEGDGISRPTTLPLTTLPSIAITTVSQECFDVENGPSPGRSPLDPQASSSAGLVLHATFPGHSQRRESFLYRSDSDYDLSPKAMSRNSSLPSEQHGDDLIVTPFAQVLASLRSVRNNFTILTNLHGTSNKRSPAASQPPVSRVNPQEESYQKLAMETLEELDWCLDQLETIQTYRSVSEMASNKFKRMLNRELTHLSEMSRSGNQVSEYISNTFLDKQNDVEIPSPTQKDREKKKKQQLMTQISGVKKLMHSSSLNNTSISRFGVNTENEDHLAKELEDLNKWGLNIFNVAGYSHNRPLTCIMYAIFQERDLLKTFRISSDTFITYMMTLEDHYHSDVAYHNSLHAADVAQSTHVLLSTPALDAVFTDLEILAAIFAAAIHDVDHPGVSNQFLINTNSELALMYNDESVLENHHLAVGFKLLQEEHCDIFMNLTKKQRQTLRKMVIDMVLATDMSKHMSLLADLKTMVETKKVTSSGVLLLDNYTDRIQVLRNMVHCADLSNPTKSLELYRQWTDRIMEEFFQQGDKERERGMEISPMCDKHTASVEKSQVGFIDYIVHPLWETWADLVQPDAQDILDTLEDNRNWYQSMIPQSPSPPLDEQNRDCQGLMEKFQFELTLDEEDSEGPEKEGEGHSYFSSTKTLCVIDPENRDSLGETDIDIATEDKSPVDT
Sequence of Cytochrome P450 1A2 (Homo sapiens) (P05177 whole entry, looked up): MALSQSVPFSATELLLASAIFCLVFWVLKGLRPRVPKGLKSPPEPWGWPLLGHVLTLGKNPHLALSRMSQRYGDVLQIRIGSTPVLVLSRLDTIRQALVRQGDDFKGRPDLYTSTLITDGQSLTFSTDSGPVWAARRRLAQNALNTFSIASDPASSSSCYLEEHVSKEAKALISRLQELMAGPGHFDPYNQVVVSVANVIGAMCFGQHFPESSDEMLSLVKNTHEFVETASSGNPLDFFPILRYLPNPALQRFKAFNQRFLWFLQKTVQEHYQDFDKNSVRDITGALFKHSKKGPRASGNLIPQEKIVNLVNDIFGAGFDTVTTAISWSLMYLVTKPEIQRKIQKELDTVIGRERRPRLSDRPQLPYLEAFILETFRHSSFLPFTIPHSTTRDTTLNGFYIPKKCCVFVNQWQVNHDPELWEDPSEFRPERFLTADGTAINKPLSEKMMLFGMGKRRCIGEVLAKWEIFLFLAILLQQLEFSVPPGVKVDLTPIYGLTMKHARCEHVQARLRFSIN
Sequence of Ubiquitin carboxyl-terminal hydrolase 1 (Homo sapiens) (O94782 whole entry, looked up): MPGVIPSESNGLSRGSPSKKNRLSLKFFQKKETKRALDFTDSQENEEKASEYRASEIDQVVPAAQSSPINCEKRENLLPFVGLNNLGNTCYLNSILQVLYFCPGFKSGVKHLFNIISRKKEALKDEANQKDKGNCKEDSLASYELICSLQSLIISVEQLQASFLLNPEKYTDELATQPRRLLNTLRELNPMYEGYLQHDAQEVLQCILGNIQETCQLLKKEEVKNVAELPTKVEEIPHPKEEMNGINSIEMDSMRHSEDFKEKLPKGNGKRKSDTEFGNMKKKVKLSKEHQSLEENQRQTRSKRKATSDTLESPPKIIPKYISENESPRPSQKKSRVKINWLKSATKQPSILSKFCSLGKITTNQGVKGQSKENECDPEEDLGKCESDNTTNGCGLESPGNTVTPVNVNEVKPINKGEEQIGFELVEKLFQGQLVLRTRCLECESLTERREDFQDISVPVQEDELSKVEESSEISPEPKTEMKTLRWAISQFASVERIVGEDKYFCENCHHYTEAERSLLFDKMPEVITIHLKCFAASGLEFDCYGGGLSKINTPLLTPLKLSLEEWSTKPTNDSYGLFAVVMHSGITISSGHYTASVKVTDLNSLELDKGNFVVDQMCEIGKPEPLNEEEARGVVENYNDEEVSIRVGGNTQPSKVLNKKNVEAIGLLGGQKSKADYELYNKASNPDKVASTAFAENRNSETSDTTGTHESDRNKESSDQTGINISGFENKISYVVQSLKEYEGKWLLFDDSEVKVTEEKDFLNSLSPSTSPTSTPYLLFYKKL
Sequence of Dual specificity protein kinase CLK4 (Homo sapiens) (Q9HAZ1 whole entry, looked up): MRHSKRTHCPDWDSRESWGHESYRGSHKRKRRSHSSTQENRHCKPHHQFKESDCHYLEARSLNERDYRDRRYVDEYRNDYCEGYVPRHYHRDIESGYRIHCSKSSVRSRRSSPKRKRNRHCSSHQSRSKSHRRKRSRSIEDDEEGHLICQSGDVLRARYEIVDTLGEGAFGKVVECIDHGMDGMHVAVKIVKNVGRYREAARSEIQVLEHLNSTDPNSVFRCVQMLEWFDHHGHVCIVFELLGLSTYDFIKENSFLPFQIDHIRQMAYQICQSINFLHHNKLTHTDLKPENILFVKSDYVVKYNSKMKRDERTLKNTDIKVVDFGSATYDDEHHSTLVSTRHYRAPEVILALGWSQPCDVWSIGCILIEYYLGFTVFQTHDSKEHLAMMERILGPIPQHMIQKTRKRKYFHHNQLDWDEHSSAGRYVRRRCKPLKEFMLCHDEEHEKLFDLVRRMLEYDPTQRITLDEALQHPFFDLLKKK
Sequence of Lysosomal acid glucosylceramidase (Homo sapiens) (P04062 whole entry, looked up): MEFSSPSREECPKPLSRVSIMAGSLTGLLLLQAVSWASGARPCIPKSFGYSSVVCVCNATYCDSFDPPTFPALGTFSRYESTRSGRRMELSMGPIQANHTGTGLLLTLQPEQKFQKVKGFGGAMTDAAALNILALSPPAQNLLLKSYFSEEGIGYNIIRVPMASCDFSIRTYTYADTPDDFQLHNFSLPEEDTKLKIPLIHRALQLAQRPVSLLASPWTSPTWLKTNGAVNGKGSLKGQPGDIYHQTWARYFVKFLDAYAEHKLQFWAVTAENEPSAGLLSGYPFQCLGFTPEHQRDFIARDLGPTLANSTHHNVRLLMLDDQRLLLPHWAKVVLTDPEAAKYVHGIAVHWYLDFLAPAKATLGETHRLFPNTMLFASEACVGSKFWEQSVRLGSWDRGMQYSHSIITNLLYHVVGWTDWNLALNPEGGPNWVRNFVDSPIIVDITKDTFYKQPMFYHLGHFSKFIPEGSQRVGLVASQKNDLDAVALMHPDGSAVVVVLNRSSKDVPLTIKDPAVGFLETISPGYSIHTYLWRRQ
Sequence of Cytochrome P450 2C19 (Homo sapiens) (P33261 whole entry, looked up): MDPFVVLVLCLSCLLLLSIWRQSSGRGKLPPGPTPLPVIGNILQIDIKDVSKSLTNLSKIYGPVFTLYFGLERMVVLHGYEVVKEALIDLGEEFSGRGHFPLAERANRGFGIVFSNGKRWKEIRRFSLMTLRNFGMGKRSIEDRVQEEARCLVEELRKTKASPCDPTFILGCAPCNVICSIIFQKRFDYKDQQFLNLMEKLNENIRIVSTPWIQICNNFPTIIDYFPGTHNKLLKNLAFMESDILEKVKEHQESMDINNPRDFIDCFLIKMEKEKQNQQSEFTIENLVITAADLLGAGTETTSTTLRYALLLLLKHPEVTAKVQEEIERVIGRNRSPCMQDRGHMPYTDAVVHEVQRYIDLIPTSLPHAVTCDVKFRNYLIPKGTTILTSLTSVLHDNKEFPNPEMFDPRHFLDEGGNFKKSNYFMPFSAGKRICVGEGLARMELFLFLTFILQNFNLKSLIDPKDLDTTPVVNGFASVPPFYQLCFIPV

As for `CN1CCN(c2ncc3nc(-c4cccc(C#N)c4)c(=O)n(CCC#N)c3n2)CC1`, the Potency in experiment [1] was > 11.4 µM (inactive); in experiment [6] it was > 9.22 µM (inactive); in [7] it was > 46 µM (inactive). The results for the activity change, negative = inhibition in experiment [2], in [4] and in [10] were -12.4% (inactive), 17.8% (inactive) and 4.89% (inactive), respectively. Besides, the Potency entry in experiment [3], in experiment [8], in experiment [9], in [11], in [12] and in experiment [13] was “inactive” in each case. For the same molecule, in experiment [5], the activity, negative = inhibition was 19.4% (inactive). Also, the max response in [10] (setting [18]) was -1.32%; in experiment [10] (setting [19]) it was 1.31%.

`COc1ccc(CNc2ncnc3ccc(-c4ccoc4)cc23)c(OC)c1`: the Potency in experiment [3] is 1.58 µM (active); in [6] it was > 46 µM (inactive); in experiment [7], > 46 µM (inactive); in experiment [14] it was 3.16 µM (active); in [16], 7.94 µM (active); in experiment [11] it was 0.708 µM (active). The values for the Potency in [12] and in experiment [17] were 1 µM (active) and 0.282 µM (active), respectively. Besides, the activity change, negative = inhibition in experiment [4] was 4.83% (inactive); in experiment [10], -9.76% (inactive). Also, in experiment [5], the activity, negative = inhibition is -19.6% (inactive). Besides, the Potency result in experiment [8], in experiment [15] and in experiment [13] was “inactive” throughout. Moreover, the max response worked out at 19.6% in [10] (setting [18]) and 6.18% in [10] (setting [19]).

`COc1ccccc1-c1ccc2ncnc(Nc3ccccc3)c2c1`: the Potency in [1] was > 11.4 µM (inactive); in experiment [3], 2.51 µM (active); in [6], > 46 µM (inactive); in experiment [7], > 46 µM (inactive); in experiment [16] it was 5.01 µM (active); in experiment [11], 15.8 µM (active). The Potency in experiment [12] was 15.8 µM (active). In addition, the figures for the activity change, negative = inhibition in experiment [4] and in experiment [10] were 10.9% (inactive) and -15.1% (inactive), respectively. For the same molecule, in [5], the activity, negative = inhibition was 9.56% (inactive). In addition, the Potency result in experiment [8], in [15] and in [13] was “inactive” each time. In addition, the max response in [10] (setting [18]) is -15.8%; in experiment [10] (setting [19]) it was -29%.

In the case of `CN1CCN(c2ncc3ncc(=O)n(-c4ccccc4)c3n2)CC1`, the Potency in experiment [1] was > 11.4 µM (inactive); in experiment [3] it was 2.51 µM (active); in experiment [6], > 9.22 µM (inactive); in experiment [7], > 46 µM (inactive). The activity change, negative = inhibition in experiment [4] was -18.4% (inactive); in [10] it was 4.96% (inactive). Also, the activity, negative = inhibition in experiment [5] was -9.93% (inactive). In addition, the Potency result in [8], in experiment [9], in experiment [11], in [17] and in experiment [13] was “inactive” each time. Moreover, the max response in [10] (setting [18]) was determined as 21.7%; in [10] (setting [19]) it was 23.9%.

`O=c1c(-c2ccccc2)nc2cnc(Oc3cccc(Cl)c3)nc2n1C[C@H]1CCCO1`: the results for the Potency in experiment [1], in experiment [6] and in experiment [7] were > 11.4 µM (inactive), > 9.22 µM (inactive) and > 46 µM (inactive), respectively. The values for the activity change, negative = inhibition in experiment [4] and in experiment [10] were -8.22% (inactive) and -16.5% (inactive), respectively. Also, the activity, negative = inhibition in [5] was -8.43% (inactive). The Potency result in experiment [8], in experiment [11], in [12], in experiment [17] and in experiment [13] was “inactive” each time. Also, the figures for the max response in [10] (setting [18]) and in experiment [10] (setting [19]) were 18.2% and -2.39%, respectively.

In the case of `COc1ccccc1-c1ccc2ncnc(NCCNC(C)=O)c2c1`, the Potency in experiment [1] was > 11.4 µM (inactive); in experiment [3] it was 5.01 µM (active); in [6], > 46 µM (inactive); in experiment [7] it was > 46 µM (inactive); in experiment [11] it was 11.2 µM (active). The results for the activity change, negative = inhibition in [2], in [4] and in experiment [10] were 11.9% (inactive), 3.1% (inactive) and 1.76% (inactive), respectively. Moreover, the activity, negative = inhibition in experiment [5] was -8.48% (inactive). Further, the Potency result in [8], in experiment [9], in experiment [15] and in experiment [13] was “inactive” throughout. The max response in experiment [10] (setting [18]) is -6.93%; in experiment [10] (setting [19]), -7.23%.

Source of the values: PubChem BioAssay (NCATS).
